# In PubChem BioAssay (NCATS):
# Records with an inconclusive call do not appear. Values without a mark were called inactive. The source made the active and inactive calls. Calls come from the whole dose curve; as a rule, active = well fitted curve in the direction sought with a large enough effect; inconclusive = small, poorly fitted or top-dose-only effect, or another doubt; inactive = no such curve, though single readings can be large; an effect the other way counts as inactive or inconclusive.
# Test: Viability qHTS for spleen associated tyrosine kinase inhibitor (SYKi) drug resistant MV4-11 cells (AID 1963824); note: nearly all actives have a fitted effect of over 35% in size
# Conditions: SYKi-resistant MV4-11 viability, CellTiter-Glo, 72 h; series mostly up to 45 µM; viability, % of control: at the top concentration
# How it was run: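 SYK inhibitor-resistant MV4-11 AML cells, 500 per well, added to predispensed compounds and incubated 72 hr at 37 C, 5% CO2. Viability measured by CellTiter-Glo luminescence after 10 min at room temperature.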
# Potency is the fitted concentration of half-maximal effect.
SMILES,"viability, % of control",Potency
CC(C)=CCCC1(C)Oc2cc3c(c4c2C2C(O4)C(C)(O)CCC21)CN(C(CCC(=O)O)C(=O)O)C3=O (configuration not stated),73.8% [at 17.3 µM],–
CC1(C)CC2C3=CCC4C5(C)CCC(OC6OC(CO)C(O)C(OC7OC(CO)C(O)C(OC8OC(CO)C(O)C(OC9OC(COC%10OC(CO)C(O)C(O)C%10O)C(O)C(O)C9O)C8O)C7O)C6O)C(C)(C)C5CCC4(C)C3(C)CCC2(C(=O)O)CC1O (configuration not stated),99.5% [at 9.25 µM],–
COC(=O)Nc1ccc(-c2nc(N3CCOCC3)c3cnn(C4CCN(Cc5cccnc5)CC4)c3n2)cc1,–,0.58 µM (active)
Cc1ccc(F)cc1S(=O)(=O)N[C@@H]1CCN(Cc2ccc(OC(C)C)cc2)C1,–,18.4 µM (active)
CC1=CC(=O)CC(C)(C)[C@@]1(O)CC[C@@H](C)O[C@@H]1O[C@H](CO)[C@@H](O)[C@H](O)[C@H]1O,83%,–

# Test: Quantitative highthroughput screen to assess conditional lethalithy of NOMO1 cells grown in RPMI1640 with untreated serum (RPMI+s) (AID 1963876); note: nearly all actives have a fitted effect of over 35% in size;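 for Viability: 100% = DMSO wells and 0% = empty wells without cells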
# Conditions: NOMO1 AML cells in RPMI+serum, CellTiter-Glo viability, 48 h; series mostly up to 45.8 µM; viability: at the top concentration
# How it was run: (§1)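 Each medium arm—HPLM with 10% dialyzed FBS, or RPMI1640 with 5 mM glucose and 10% untreated or dialyzed FBS—was screened against an 11-point, 3-fold compound titration for 48 h at 37 °C, with CellTiter-Glo luminescence as endpoint.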
SMILES,Potency,viability [%]
C=Cc1c(C)c2cc3nc(cc4[nH]c(cc5nc(cc1[nH]2)C(C)=C5CCC(=O)O)c(CCC(=O)OC)c4C)[C@@]1(C)C3=CC=C(C(=O)OC)[C@H]1C(=O)OC,14.8 µM (active),–
CC(O)C1C(=O)N2C(C(=O)O)=C(SC3CNC(C(=O)N(C)C)C3)C(C)C12 (configuration not stated),–,95.7
CCNC(=O)c1noc(-c2cc(C(C)C)c(O)cc2O)c1-c1ccc(CN2CCOCC2)cc1,0.0833 µM (active),–
CNc1nc(Nc2ccc(C(=O)N3CCOCC3)cc2OC)ncc1Cl,–,90.2
CN(C1CCc2c(c3ccccc3n2CC(=O)O)C1)S(=O)(=O)c1ccc(F)cc1 (configuration not stated),7.43 µM (active),–
Clc1ccc(Nc2nnc(Cc3ccncc3)c3ccccc23)cc1,–,101
COC(=O)Nc1ccc(-c2nc(N3CCOCC3)c3cnn(C4CCN(Cc5cccnc5)CC4)c3n2)cc1,4.69 µM (active),–

# Test: Quantitative highthroughput screen to assess conditional lethalithy of NOMO1 cells grown in RPMI1640 with dialyzed fetal bovine serum (RPMI+ds) (AID 1963877); note: nearly all actives have a fitted effect of over 30% in size;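 for Viability: 100% = DMSO control wells and 0% = empty wells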
# Conditions: NOMO1 in RPMI+dialyzed FBS viability, ATP luminescence, 48 h; series mostly up to 45.8 µM; viability: at the top concentration
# How it was run: as §1
SMILES,Potency,viability [%]
C=Cc1c(C)c2cc3nc(cc4[nH]c(cc5nc(cc1[nH]2)C(C)=C5CCC(=O)O)c(CCC(=O)OC)c4C)[C@@]1(C)C3=CC=C(C(=O)OC)[C@H]1C(=O)OC,13.2 µM (active),–
CC(O)C1C(=O)N2C(C(=O)O)=C(SC3CNC(C(=O)N(C)C)C3)C(C)C12 (configuration not stated),–,102
CCNC(=O)c1noc(-c2cc(C(C)C)c(O)cc2O)c1-c1ccc(CN2CCOCC2)cc1,0.0833 µM (active),–
CNc1nc(Nc2ccc(C(=O)N3CCOCC3)cc2OC)ncc1Cl,–,100
CN(C1CCc2c(c3ccccc3n2CC(=O)O)C1)S(=O)(=O)c1ccc(F)cc1 (configuration not stated),7.43 µM (active),–
Clc1ccc(Nc2nnc(Cc3ccncc3)c3ccccc23)cc1,–,107
COC(=O)Nc1ccc(-c2nc(N3CCOCC3)c3cnn(C4CCN(Cc5cccnc5)CC4)c3n2)cc1,1.87 µM (active),–

# Test: Quantitative highthroughput screen to assess conditional lethalithy of NOMO1 cells grown in Human Plasma-Like Medium with dialyzed fetal bovine serum (HPLM+ds) (AID 1963878); note: nearly all actives have a fitted effect of over 35% in size;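 for Viability: 100% = DMSO wells and 0% = empty wells on each plate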
# Conditions: NOMO1 AML cells in HPLM+ds, CellTiter-Glo viability, 48 h; series mostly up to 45.8 µM; viability: at the top concentration
# How it was run: as §1
SMILES,Potency,viability [%]
C=Cc1c(C)c2cc3nc(cc4[nH]c(cc5nc(cc1[nH]2)C(C)=C5CCC(=O)O)c(CCC(=O)OC)c4C)[C@@]1(C)C3=CC=C(C(=O)OC)[C@H]1C(=O)OC,14.8 µM (active),–
CC(O)C1C(=O)N2C(C(=O)O)=C(SC3CNC(C(=O)N(C)C)C3)C(C)C12 (configuration not stated),–,93.7
CNc1nc(Nc2ccc(C(=O)N3CCOCC3)cc2OC)ncc1Cl,–,105
CN(C1CCc2c(c3ccccc3n2CC(=O)O)C1)S(=O)(=O)c1ccc(F)cc1 (configuration not stated),5.9 µM (active),–
Clc1ccc(Nc2nnc(Cc3ccncc3)c3ccccc23)cc1,–,86.7
COC(=O)Nc1ccc(-c2nc(N3CCOCC3)c3cnn(C4CCN(Cc5cccnc5)CC4)c3n2)cc1,1.05 µM (active),–

# Test: Quantitative highthroughput screen to assess conditional lethalithy of P12 Ichikawa cells grown in Human Plasma-Like Medium with dialyzed fetal bovine serum (HPLM+ds) (AID 1963879); note: nearly all actives have a fitted effect of over 35% in size
# Conditions: ATP luminescence, 48 h; Potency: viability; series mostly up to 45.8 µM; viability: at the top concentration
# How it was run: as §1
SMILES,viability [%],Potency
C=Cc1c(C)c2cc3nc(cc4[nH]c(cc5nc(cc1[nH]2)C(C)=C5CCC(=O)O)c(CCC(=O)OC)c4C)[C@@]1(C)C3=CC=C(C(=O)OC)[C@H]1C(=O)OC,89.9,–
CC(O)C1C(=O)N2C(C(=O)O)=C(SC3CNC(C(=O)N(C)C)C3)C(C)C12 (configuration not stated),93.9,–
CNc1nc(Nc2ccc(C(=O)N3CCOCC3)cc2OC)ncc1Cl,102,–
CN(C1CCc2c(c3ccccc3n2CC(=O)O)C1)S(=O)(=O)c1ccc(F)cc1 (configuration not stated),–,8.33 µM (active)
Clc1ccc(Nc2nnc(Cc3ccncc3)c3ccccc23)cc1,101,–
COC(=O)Nc1ccc(-c2nc(N3CCOCC3)c3cnn(C4CCN(Cc5cccnc5)CC4)c3n2)cc1,–,5.9 µM (active)

# Test: Quantitative highthroughput screen to assess conditional lethalithy of P12 Ichikawa cells grown in RPMI1640 with dialyzed fetal bovine serum (RPMI+ds) (AID 1963880); note: nearly all actives have a fitted effect of over 35% in size;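 for Viability: 100% = DMSO wells and 0% = empty wells on each plate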
# Conditions: ATP luminescence, 48 h; Potency: P12-Ichikawa viability; series mostly up to 45.8 µM; viability: at the top concentration
# How it was run: as §1
SMILES,viability [%],Potency
C=Cc1c(C)c2cc3nc(cc4[nH]c(cc5nc(cc1[nH]2)C(C)=C5CCC(=O)O)c(CCC(=O)OC)c4C)[C@@]1(C)C3=CC=C(C(=O)OC)[C@H]1C(=O)OC,88,–
CC(O)C1C(=O)N2C(C(=O)O)=C(SC3CNC(C(=O)N(C)C)C3)C(C)C12 (configuration not stated),105,–
CNc1nc(Nc2ccc(C(=O)N3CCOCC3)cc2OC)ncc1Cl,96.7,–
CN(C1CCc2c(c3ccccc3n2CC(=O)O)C1)S(=O)(=O)c1ccc(F)cc1 (configuration not stated),–,14.8 µM (active)
Clc1ccc(Nc2nnc(Cc3ccncc3)c3ccccc23)cc1,97,–
COC(=O)Nc1ccc(-c2nc(N3CCOCC3)c3cnn(C4CCN(Cc5cccnc5)CC4)c3n2)cc1,–,1.48 µM (active)
